Screen size: about 100,000 compounds; about 770 (0.77%) were called active. No stated cut-off is given here; in the data, active means inhibition above about 50%; inactive means the rest. Shown is part of a subset that was picked to be rich in actives.
biological target: Gag-Pol polyprotein (Human immunodeficiency virus type 1 group M subtype B (isolate HXB2)) (UniProt P04585); test: RNase H inhibition, HIV 1 Gag Pol polyprotein, FRET biochemical assay, screening (AID 372); conditions: HIV-1 RT RNase H, FRET RNA/DNA substrate fluorescence; at 10 µM; stronger effect = higher value

SMILES | inhibition
CCOC(=O)C1=C(N)OC(C)=C(C(C)=O)C12C(=O)Nc1ccccc12 (stereo unspecified) | 10% (inactive)
CCOc1ccc(C=C2C(=O)NC(=S)NC2=O)cc1 | 12% (inactive)
Cc1cc(-c2ccc(C=C3C(=O)NC(=S)NC3=O)o2)cc([N+](=O)[O-])c1C | 35% (inactive)
COc1cc(/C=C(\C)[N+](=O)[O-])cc(OC)c1OC | 4% (inactive)
O=c1c2ccccc2nc(CSc2ncnc3ccccc23)n1-c1ccccc1 | 16% (inactive)
Clc1ccc(N2CCN(CCc3ccccc3)CC2)cc1 | 14% (inactive)
O=C1NC(=O)C(=Cc2cccn2-c2ccc(Br)cc2)C(=O)N1 | 50% (active)
COc1ccc(OCC(=O)Nc2ccc(Br)cc2C(=O)c2ccccc2)cc1 | 51% (active)
O=C(Nc1ccc(Cl)cc1C(=O)c1ccccc1)c1ccc([N+](=O)[O-])cc1 | 16% (inactive)
O=C1NC(=S)NC(=O)C1=Cc1ccc(-c2cc(Cl)c([N+](=O)[O-])cc2Cl)o1 | 50% (active)
Cc1ccc(C)c(N2CCN(Cc3ccccc3Br)CC2)c1 | 6% (inactive)
O=[N+]([O-])c1ccc(N2CCNCC2)cc1N1CCOCC1 | 3% (inactive)
C=CCN1C(=O)/C(=C\c2ccc(C)o2)C(=O)NC1=S | 13% (inactive)
COc1cc(OC)c(OC)cc1C=C(C#N)C#N | 4% (inactive)
CCOC(=O)C1=C(C)OC(N)=C(C(=O)OCCOC)C12C(=O)Nc1ccccc12 (stereo unspecified) | 0% (inactive)
COc1cc(/C=C2\C(=O)NC(=O)N(c3ccccc3)C2=O)c([N+](=O)[O-])cc1OC | 5% (inactive)
O=C1NC(=S)NC(=O)C1=Cc1ccc(-c2ccc(Br)c(Cl)c2)o1 | 54% (active)
O=C1NC(=S)N(c2ccccc2)C(=O)/C1=C/c1ccco1 | 36% (inactive)
COc1ccc(N2C(=O)/C(=C\c3ccoc3)C(=O)NC2=S)cc1 | 44% (inactive)
Cc1cc([N+](=O)[O-])c(C)cc1-c1ccc(C=C2C(=O)NC(=O)NC2=O)o1 | 16% (inactive)
COc1cccc(C=C2C(=O)NC(=O)NC2=O)c1OC | 10% (inactive)

Source: PubChem BioAssay AID372 (MTDP, 2006)
